Drawing on PubChem BioAssay (EPA / NIEHS), this text covers outcome and AC50 for four molecules.

Molecules are shown by their SMILES. Results filed as inconclusive are left out. Activity calls are given as the source filed them. How the source made its calls, unless noted: active means hit-call score of the fitted dose curve at least 0.9, where 1 is the maximum; inactive means score below 0.9.

The term AC50 denotes the concentration giving half of the maximal activity seen.

Assay [1] can be described thus: ATG_PBREM_CIS: Attagene CIS-FACTORIAL HepG2 Assay for human Phenobarbital-responsive Enhancer Module (PBREM) (AID 2282955). The conditions noted are these: HepG2 PBREM cis-reporter, Attagene multiplexed transcription; actives raise or lower the signal. A digest of the protocol: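 Fluorescence of labelled reporter cDNA fragments, resolved by capillary electrophoresis, gives mRNA induction in transfected HepG2 cells treated for 24 h; DMSO serves as negative control and baseline.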

For assay [2], the target named is Paired box protein Pax-6 (Homo sapiens) (UniProt P26367). Kind of assay: ATG_Pax6_CIS: Attagene CIS-FACTORIAL HepG2 Assay for human Paired Box 6 (PAX6) (AID 2282956). The conditions noted are these: HepG2 CIS-FACTORIAL PAX6 reporter transcription, RNA readout; actives raise or lower the signal. The essentials: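 Multiplexed cis-reporter HepG2 system; 24 h treatment; reporter mRNA read by RT-PCR/CE fluorescence; bidirectional fit vs DMSO.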

A short description of assay [3]: ATG_PXRE_CIS: Attagene CIS-FACTORIAL HepG2 Assay for human Pregnane X Receptor Element (PXRE) (AID 2282957). The conditions noted are these: HepG2 Attagene CIS-FACTORIAL PXRE reporter, mRNA; actives raise or lower the signal. The essentials:
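Cells: HepG2, transiently transfected reporter units under cis promoter control. Exposure: 24 h. Detection: reporter mRNA via RT-PCR/CE fluorescence; bidirectional fitting, DMSO-referenced.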

The nature of assay [4]: ATG_PPRE_CIS: Attagene CIS-FACTORIAL HepG2 Assay for human Peroxisome Proliferator-activated Response Element (PPRE) (AID 2282958). The conditions noted are these: HepG2 PPRE cis-element reporter, Attagene transcription factor profiling; actives raise or lower the signal. The essentials:
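Cells are first transfected transiently with the multiplexed reporter library, then dosed for 24 h. Total RNA is reverse-transcribed, amplified, fluorescently end-labeled and HpaI-cut before capillary electrophoresis; activity is fitted bidirectionally against DMSO controls.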

Assay [5] in a line: ATG_RORE_CIS: Attagene CIS-FACTORIAL HepG2 Assay for human RAR-related Orphan Receptor Element (RORE) (AID 2282959). The conditions noted are these: HepG2 Attagene cis-factorial RORE reporter, mRNA; actives raise or lower the signal. A digest of the protocol:
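Cells were HepG2 carrying transfected cis-regulated reporter constructs, dosed for 24 hours. Total RNA was reverse-transcribed and reporter cDNA amplified, fluorescently labeled and sized by capillary electrophoresis. Activity was fitted bidirectionally relative to DMSO.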

A short description of assay [6]: ATG_Sox_CIS: Attagene CIS-FACTORIAL HepG2 Assay for human SRY-box transcription factor (SOX) (AID 2282960). The conditions noted are these: HepG2 Attagene cis-factorial SOX reporter, mRNA; actives raise or lower the signal. A digest of the protocol: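 Transient MRTU transfection of HepG2; 24 h compound incubation; TriZol RNA, oligo(dT) RT, PCR, 6-FAM primer extension, HpaI cut, CE. Bidirectional fit, DMSO = baseline.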

Assay [7] addresses Transcription factor Sp1 (Homo sapiens) (UniProt P08047). Kind of assay: ATG_Sp1_CIS: Attagene CIS-FACTORIAL HepG2 Assay for human Specificity Protein 1 (Sp1) (AID 2282961). The conditions noted are these: HepG2 Sp1 cis-reporter transcription, actives raise or lower the signal. A digest of the protocol: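 Endogenous Sp1 activity was gauged in human liver HepG2 cells bearing transfected reporter units under a cis-regulating promoter. After 24 h dosing, reporter mRNA was quantified by RT-PCR with capillary electrophoresis, and activity fitted bidirectionally versus DMSO.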

Assay [8] in a line: ATG_SREBP_CIS: Attagene CIS-FACTORIAL HepG2 Assay for human Sterol Regulatory Element Binding (SREBP) (AID 2282962). The conditions noted are these: HepG2 Attagene cis-factorial SREBP reporter, mRNA; actives raise or lower the signal. A digest of the protocol:
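mRNA induction of transfected cis-promoter reporters in HepG2 cells, 24 h post-dose. Detection: RT-PCR with 6-FAM-labelled products, HpaI digest, capillary electrophoresis. DMSO served as negative control and baseline.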

Assay [9] concerns the target Signal transducer and activator of transcription 3 (Homo sapiens) (UniProt P40763). Kind of assay: ATG_STAT3_CIS: Attagene CIS-FACTORIAL HepG2 Assay for human Signal Transducer and Activator of Transcription 3 (STAT3) (AID 2282963). The conditions noted are these: HepG2, Attagene cis-factorial STAT3 reporter transcription; actives raise or lower the signal. The essentials: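 Endogenous STAT3-responsive cis-element activity was read in transiently transfected HepG2 cells after 24 h treatment. Reporter transcripts were quantified via RT-PCR and capillary electrophoresis, with DMSO as negative control and bidirectional curve fitting.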

Assay [10] is described as follows: ATG_TA_CIS: Attagene CIS-FACTORIAL HepG2 Assay for human TA Basal Promoter (AID 2282964). The conditions noted are these: HepG2 Attagene CIS-factorial TA basal promoter reporter; actives raise or lower the signal. The essentials:
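Read-out: fluorescent reporter-transcript fragments resolved by capillary electrophoresis after RT-PCR and HpaI digestion. Source: HepG2 cells carrying transiently transfected multi-reporter cis constructs, treated 24 h. Endpoint fitted bidirectionally relative to DMSO.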

Assay [11] can be described thus: ATG_TCF_b_cat_CIS: Attagene CIS-FACTORIAL HepG2 Assay for human T-Cell-Factor with beta-catenin (TCF/b-cat) (AID 2282965). The conditions noted are these: HepG2 TCF/beta-catenin cis-reporter transcription, actives raise or lower the signal. The essentials:
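Endogenous TCF/LEF activity read as reporter transcript level via RT-PCR and capillary electrophoresis fluorescence in transfected HepG2, 24 h exposure; gain or loss of signal fitted against DMSO controls.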

Assay [12] in a line: ATG_TAL_CIS: Attagene CIS-FACTORIAL HepG2 Assay for human TAL Basal Promoter (AID 2282966).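 Further: background control endpoint measuring basal TAL promoter reporter mRNA not a specific factor.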 The conditions noted are these: HepG2 Attagene cis-factorial TAL promoter reporter; actives raise or lower the signal. A digest of the protocol: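 RT-PCR plus capillary electrophoresis quantifies reporter mRNA induction in transiently transfected HepG2 cells after 24 h chemical treatment. DMSO serves as negative control and baseline for bidirectional fitting.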

Assay [13] is described as follows: ATG_TGFb_CIS: Attagene CIS-FACTORIAL HepG2 Assay for human Transforming Growth Factor (TGF) (AID 2282967). The conditions noted are these: HepG2 Attagene CIS TGFb reporter, mRNA transcription; actives raise or lower the signal. The essentials: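 Transient MRTU transfection of HepG2 (FuGene 6). Dose 24 h. TriZol RNA, oligo(dT) RT, PCR, 6-FAM primer extension, HpaI cut, CE. Bidirectional fit, DMSO = baseline.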

Assay [14] is described as follows: ATG_VDRE_CIS: Attagene CIS-FACTORIAL HepG2 Assay for human Vitamin D Receptor Element (VDRE) (AID 2282968). The conditions noted are these: HepG2 VDRE cis-reporter transcription, actives raise or lower the signal. A digest of the protocol: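 Reporter mRNA induction, quantified by capillary electrophoresis of fluorescently labelled RT-PCR products, was read 24 h after dosing HepG2 cells carrying transiently transfected cis-regulated reporter units; gain or loss relative to DMSO.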

For assay [15], the target named is Nuclear receptor subfamily 1 group I member 3 (Homo sapiens) (UniProt Q14994). Kind of assay: ATG_CAR_TRANS: Attagene TRANS-FACTORIAL HepG2 Assay for human Constitutive Androstane Receptor (CAR) (AID 2282969; active means hit-call score of the fitted dose curve at least 0.9, where 1 is the maximum;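 further: activators raise reporter mRNA above DMSO so AC50 marks induction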). The conditions noted are these: HepG2 Attagene TRANS-FACTORIAL CAR reporter. The essentials: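 Readout is reporter mRNA induction, quantified by fluorescent primer extension and capillary electrophoresis after RT-PCR. Cells were HepG2 transiently carrying chimeric NR-Gal4 constructs with GAL4-UAS reporters, treated for 24 h; activity scored upward from DMSO.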

Assay [16] has as its target X-box-binding protein 1 (Homo sapiens) (UniProt P17861). Kind of assay: ATG_Xbp1_CIS: Attagene CIS-FACTORIAL HepG2 Assay for human X-box Binding Protein 1 (XBP1) (AID 2282972). The conditions noted are these: HepG2 XBP1 cis-element reporter, Attagene multiplex; actives raise or lower the signal. The essentials: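 Fluorescence-labelled cDNA fragments from reporter transcripts, separated by capillary electrophoresis, give the signal. Source: HepG2 cells transfected with promoter-driven reporter units, harvested 24 h post-dose. DMSO served as reference for bidirectional curve fitting.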

Assay [17] is described as follows: ATG_M_19_TRANS: Attagene TRANS-FACTORIAL HepG2 Assay for M19 Transcription Factor (Internal Marker) (AID 2282974; active means hit-call score of the fitted dose curve at least 0.9, where 1 is the maximum). The conditions noted are these: HepG2 Attagene TRANS-FACTORIAL M19 internal marker reporter. The essentials:
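Cells: human HepG2, transiently transfected with multiplexed reporter transcription units. Exposure: 24 h. Detection: RT-PCR of reporter mRNA with capillary electrophoresis. Analysis: gain-of-signal vs DMSO.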

A short description of assay [18]: ATG_GAL4_TRANS: Attagene TRANS-FACTORIAL HepG2 Assay for GAL4 (Internal Marker) (AID 2282976; active means hit-call score of the fitted dose curve at least 0.9, where 1 is the maximum). The conditions noted are these: HepG2 Attagene TRANS GAL4 internal marker reporter. The essentials: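 In transfected human HepG2 liver cells dosed 24 h, GAL4 reporter mRNA serves as a baseline marker. Detection by RT-PCR with fluorescent capillary electrophoresis, activity fitted upward relative to DMSO.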

For assay [19], the target named is Estrogen receptor (Homo sapiens) (UniProt P03372). Kind of assay: ATG_ERa_TRANS: Attagene TRANS-FACTORIAL HepG2 Assay for human Estrogen Receptor alpha (ERa) (AID 2282970; active means hit-call score of the fitted dose curve at least 0.9, where 1 is the maximum). The conditions noted are these: HepG2 Attagene TRANS ERa GAL4 reporter, mRNA. A digest of the protocol: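 Cells: HepG2, transiently transfected. Construct: GAL4-UAS reporter units regulated by exogenous NR-Gal4 chimeras. Time: 24 h. Detection: reporter mRNA by RT-PCR, capillary electrophoresis, fluorescence. Baseline: DMSO, upward fitting.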

The target in assay [20] is Steroid hormone receptor ERR1 (Homo sapiens) (UniProt P11474). Kind of assay: ATG_ERRa_TRANS: Attagene TRANS-FACTORIAL HepG2 Assay for human Estrogen-Related Receptor alpha (ERRa) (AID 2282971; active means hit-call score of the fitted dose curve at least 0.9, where 1 is the maximum). The conditions noted are these: HepG2 Attagene TRANS reporter, ERRa transactivation. A digest of the protocol:
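Reporter transcripts from ERRa-Gal4 chimera activity measured in transiently transfected human HepG2 cells 24 hours after dosing, using RT-PCR with 6-FAM primer extension, HpaI digestion and capillary electrophoresis; DMSO is baseline.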

Paired box protein Pax-6 (Homo sapiens), sequence (P26367 whole entry, looked up): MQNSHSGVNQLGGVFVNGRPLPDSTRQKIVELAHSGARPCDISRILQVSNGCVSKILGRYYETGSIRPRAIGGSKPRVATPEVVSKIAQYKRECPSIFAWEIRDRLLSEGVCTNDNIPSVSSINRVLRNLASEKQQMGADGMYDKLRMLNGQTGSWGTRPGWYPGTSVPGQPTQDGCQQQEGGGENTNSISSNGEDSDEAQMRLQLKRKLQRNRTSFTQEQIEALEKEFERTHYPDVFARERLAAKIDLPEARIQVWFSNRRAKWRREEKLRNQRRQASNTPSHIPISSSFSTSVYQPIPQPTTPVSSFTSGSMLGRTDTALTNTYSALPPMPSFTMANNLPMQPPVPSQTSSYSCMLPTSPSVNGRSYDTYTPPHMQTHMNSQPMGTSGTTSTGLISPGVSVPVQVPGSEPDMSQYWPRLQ
X-box-binding protein 1 (Homo sapiens), sequence (P17861 whole entry, looked up, the tested form may be a part): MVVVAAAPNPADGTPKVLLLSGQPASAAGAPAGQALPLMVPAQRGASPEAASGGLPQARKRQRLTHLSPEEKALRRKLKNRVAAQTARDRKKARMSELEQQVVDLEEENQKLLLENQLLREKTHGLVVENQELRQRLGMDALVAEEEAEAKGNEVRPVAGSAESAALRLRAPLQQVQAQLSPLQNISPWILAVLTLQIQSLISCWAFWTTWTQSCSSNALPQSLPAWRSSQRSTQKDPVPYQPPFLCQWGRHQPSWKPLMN
Transcription factor Sp1 (Homo sapiens), sequence (P08047 whole entry, looked up): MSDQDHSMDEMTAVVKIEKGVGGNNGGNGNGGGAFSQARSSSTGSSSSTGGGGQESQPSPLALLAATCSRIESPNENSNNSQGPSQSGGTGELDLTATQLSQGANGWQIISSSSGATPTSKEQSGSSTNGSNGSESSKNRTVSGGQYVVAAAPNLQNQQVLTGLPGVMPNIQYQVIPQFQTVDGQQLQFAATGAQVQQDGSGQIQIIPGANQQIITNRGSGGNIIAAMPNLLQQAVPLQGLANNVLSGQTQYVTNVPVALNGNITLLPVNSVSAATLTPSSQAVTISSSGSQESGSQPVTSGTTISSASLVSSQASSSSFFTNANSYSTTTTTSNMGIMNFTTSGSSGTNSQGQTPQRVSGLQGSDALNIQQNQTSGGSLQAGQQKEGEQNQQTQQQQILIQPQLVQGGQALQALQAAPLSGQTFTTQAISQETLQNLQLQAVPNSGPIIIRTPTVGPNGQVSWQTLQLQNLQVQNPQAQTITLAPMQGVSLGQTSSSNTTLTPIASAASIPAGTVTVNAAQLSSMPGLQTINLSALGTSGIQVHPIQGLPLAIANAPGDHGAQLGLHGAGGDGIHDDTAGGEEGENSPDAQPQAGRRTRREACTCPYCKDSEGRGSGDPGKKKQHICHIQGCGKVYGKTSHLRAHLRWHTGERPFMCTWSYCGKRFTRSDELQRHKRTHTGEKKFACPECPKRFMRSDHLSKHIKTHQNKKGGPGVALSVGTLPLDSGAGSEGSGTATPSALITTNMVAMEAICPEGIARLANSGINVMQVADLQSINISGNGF
Signal transducer and activator of transcription 3 (Homo sapiens), sequence (P40763 whole entry, looked up): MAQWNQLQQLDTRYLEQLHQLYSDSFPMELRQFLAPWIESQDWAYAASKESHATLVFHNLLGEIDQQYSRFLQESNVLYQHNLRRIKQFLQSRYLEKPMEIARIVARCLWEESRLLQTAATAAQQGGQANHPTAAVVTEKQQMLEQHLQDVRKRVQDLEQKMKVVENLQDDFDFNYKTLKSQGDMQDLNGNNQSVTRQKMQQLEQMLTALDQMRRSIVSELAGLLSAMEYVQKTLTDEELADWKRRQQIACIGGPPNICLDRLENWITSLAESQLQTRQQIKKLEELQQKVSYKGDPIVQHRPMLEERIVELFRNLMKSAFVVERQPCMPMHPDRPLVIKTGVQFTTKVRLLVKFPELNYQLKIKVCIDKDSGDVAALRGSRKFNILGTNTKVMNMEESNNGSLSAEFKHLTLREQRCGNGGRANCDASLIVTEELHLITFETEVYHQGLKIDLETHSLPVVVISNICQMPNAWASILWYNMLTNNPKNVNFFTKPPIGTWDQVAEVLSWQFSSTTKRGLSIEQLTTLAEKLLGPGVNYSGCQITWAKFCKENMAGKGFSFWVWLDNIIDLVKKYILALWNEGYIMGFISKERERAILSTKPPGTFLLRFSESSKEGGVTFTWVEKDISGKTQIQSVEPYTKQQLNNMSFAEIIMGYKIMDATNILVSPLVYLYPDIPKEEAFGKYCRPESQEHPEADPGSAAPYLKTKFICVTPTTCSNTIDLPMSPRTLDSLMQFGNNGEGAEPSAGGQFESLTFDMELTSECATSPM
Nuclear receptor subfamily 1 group I member 3 (Homo sapiens), sequence (Q14994 whole entry, looked up, the tested form may be a part): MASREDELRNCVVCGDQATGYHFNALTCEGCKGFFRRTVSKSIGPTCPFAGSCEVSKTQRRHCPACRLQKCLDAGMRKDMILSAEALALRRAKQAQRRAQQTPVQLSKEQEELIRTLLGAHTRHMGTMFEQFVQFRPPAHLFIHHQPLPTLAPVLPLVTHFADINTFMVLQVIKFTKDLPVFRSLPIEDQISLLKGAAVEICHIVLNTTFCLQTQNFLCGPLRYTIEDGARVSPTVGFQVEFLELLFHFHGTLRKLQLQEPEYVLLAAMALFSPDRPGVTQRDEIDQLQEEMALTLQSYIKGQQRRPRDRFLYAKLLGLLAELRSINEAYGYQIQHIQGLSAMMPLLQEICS
Estrogen receptor (Homo sapiens), sequence (P03372 whole entry, looked up, the tested form may be a part): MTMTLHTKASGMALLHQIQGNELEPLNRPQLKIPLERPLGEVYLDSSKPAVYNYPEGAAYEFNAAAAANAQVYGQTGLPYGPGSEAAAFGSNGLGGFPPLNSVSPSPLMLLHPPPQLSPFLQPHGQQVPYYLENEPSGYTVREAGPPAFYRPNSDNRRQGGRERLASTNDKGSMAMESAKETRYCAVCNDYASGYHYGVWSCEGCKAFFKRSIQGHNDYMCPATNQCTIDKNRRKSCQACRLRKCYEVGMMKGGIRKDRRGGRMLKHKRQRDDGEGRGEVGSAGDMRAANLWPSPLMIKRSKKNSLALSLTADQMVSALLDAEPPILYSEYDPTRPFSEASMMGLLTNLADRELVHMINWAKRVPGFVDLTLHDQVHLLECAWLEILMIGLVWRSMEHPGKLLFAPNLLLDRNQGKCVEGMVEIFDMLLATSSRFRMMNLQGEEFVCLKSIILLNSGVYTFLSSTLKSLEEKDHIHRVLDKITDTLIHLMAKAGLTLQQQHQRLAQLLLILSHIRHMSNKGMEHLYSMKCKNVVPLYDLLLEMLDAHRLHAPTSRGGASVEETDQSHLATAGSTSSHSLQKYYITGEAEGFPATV
Steroid hormone receptor ERR1 (Homo sapiens), sequence (P11474 whole entry, looked up, the tested form may be a part): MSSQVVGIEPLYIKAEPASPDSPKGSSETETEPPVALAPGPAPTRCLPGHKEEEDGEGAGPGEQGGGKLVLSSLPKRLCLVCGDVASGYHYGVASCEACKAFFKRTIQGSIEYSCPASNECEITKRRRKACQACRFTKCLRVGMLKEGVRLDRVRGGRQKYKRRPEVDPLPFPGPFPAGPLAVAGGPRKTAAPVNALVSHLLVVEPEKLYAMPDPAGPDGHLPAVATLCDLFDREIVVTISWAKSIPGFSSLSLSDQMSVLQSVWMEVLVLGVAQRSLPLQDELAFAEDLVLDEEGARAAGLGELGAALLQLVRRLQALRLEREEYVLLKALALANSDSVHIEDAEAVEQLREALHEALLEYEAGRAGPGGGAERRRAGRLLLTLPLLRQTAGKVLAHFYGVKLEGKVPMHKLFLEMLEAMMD

Turning to `C[Si]1(C)O[Si](C)(C)O[Si](C)(C)O[Si](C)(C)O[Si](C)(C)O1`, the outcome in [1], in assay [2], in assay [4], in assay [5], in [6] and in assay [7] was inactive. For the same molecule, the molecule was classed as inactive in [8], in assay [9], in assay [10], in assay [11], in assay [12] and in assay [13]. The call in assay [14], in assay [15], in assay [16], in assay [17] and in assay [18] was inactive. For the same molecule, the AC50 in assay [3] was 27.2 µM (active).
Consider `Nc1ncnc2nc[nH]c12`, for which the outcome in [1], in [2], in assay [3], in [4], in assay [5] and in assay [6] was inactive. In addition, the molecule was classed as inactive in [7], in [8], in assay [9], in assay [10], in assay [11] and in assay [12]. Moreover, the call in [13], in [14], in assay [16] and in [18] was inactive.
For `CCCCOC(=O)CCC(C)=O`, the result in assay [1], in assay [2], in assay [3], in [4], in [5] and in assay [6] was inactive. For the same molecule, the molecule was called inactive in assay [7], in assay [8], in [9], in assay [10], in assay [11] and in assay [12]. For the same molecule, the call in [13], in assay [14], in assay [15], in [19], in assay [16] and in [17] was inactive.
Regarding `CCCCOCCOCCOC(C)=O`, the result in assay [1], in assay [2], in assay [3], in assay [4], in assay [5] and in assay [6] was inactive. Also, the result in assay [7], in [8], in [9], in assay [10], in assay [11] and in assay [12] was inactive. In addition, the outcome in assay [14], in assay [19], in assay [20], in assay [16], in [17] and in [18] was inactive.
